From PubChem BioAssay
An excerpt weighted towards active compounds, which were near 6.1% of everything screened.
D1 PAM: enhances dopamine response at the human D1 receptor; 0.036% of 360,000 active; potentiation, % at 10 µM; P21728; HEK293 TREx D1 cells, calcium flux, dopamine EC20 potentiation; in the data active = potentiation above about 30%; note: 0% is about no effect
D3 ag: D3 dopamine receptor (human) agonism; D3R DiscoveRx beta-arrestin cells, luminescence, 90 min; max activation, %; 0.58% of 410,000 active; AID 652048; in the data active = max activation above about 30%; note: 0% is about no effect
Target sequence (P35462 whole entry, looked up): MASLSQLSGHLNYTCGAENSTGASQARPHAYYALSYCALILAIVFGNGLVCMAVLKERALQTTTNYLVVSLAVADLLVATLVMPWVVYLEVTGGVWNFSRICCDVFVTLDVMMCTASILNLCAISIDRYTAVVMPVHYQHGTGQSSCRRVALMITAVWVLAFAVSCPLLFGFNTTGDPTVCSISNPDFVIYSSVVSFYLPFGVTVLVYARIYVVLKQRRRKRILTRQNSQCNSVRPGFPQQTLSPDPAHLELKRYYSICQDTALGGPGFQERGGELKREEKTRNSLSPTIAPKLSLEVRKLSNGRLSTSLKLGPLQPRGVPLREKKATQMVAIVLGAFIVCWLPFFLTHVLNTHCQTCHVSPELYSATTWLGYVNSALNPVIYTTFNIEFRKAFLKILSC
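Cells at 1500/well, incubated overnight, then treated with pinned compounds (dopamine as control) for 90 min at 37 degrees C. DiscoveRx reagent added for 30 - 60 minutes at room temperature; luminescence read.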
D3 antag: D3 dopamine receptor (human) antagonism; P35462; D3R cells, DiscoveRx beta-arrestin luminescence, antagonist mode; stronger effect = lower value; max response, negative = inhibition, %; 2.5% of 360,000 active; AID 652054; in the data active = max response below about -50%; inconclusive = no clear call, values can overlap the other calls; note: % is set by controls: 0 for no effect and ±100 for the full control effect
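Cells expressing the human receptor were seeded at 1500 cells/well, incubated overnight at 37 degrees C in 5% CO2, then exposed to library compounds with dopamine controls for 90 minutes at 37 degrees C before luminescent detection.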
D1 agonist: human D1 receptor agonism | P21728 | HEK293 T-REx D1 cells, calcium flux, agonist mode | activation, % at 2 µM | 1% of 360,000 active; in the data active = activation above about 30%; note: 0% is about no effect
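Inducible HEK293 T-REx D1 cells, force-coupled to calcium signalling, were plated at 4000 cells/well with tetracycline and held overnight at 30 C. After no-wash calcium dye loading, compound-evoked calcium rise over 180 s flagged agonists.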
D1 antagonist: human D1 dopamine receptor antagonism; 3.2% of 360,000 active; activity change, negative = inhibition, % at 10 µM; P21728; HEK293 TREx D1 cells, calcium flux, dopamine EC80; stronger effect = lower value; in the data active = activity change below about -30%; note: % is set by controls: 0 for no effect and ±100 for the full control effect
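Calcium flux readout: force-coupled, inducible Hek293 Trex D1 line, cells induced overnight at 30 C with tetracycline, dye-loaded 30–90 min at RT. Antagonism scored against EC80 dopamine challenge given 180 s after compound.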
The depositor's hits bear a star; ? = inconclusive; · = no result shown.

SMILES	D1 PAM	D3 ag	D3 antag	D1 agonist	D1 antagonist
O=C(Nc1ccc(S(=O)(=O)NCc2cccnc2)cc1)c1ccccc1Cl	-4	-8	-83*	1	-5
O=C(CSCc1ccccc1F)NCc1ccc(F)cc1	0	-7	0	2	-35*
COc1ccc(N(CC(=O)NC2CCCCC2)C(=O)c2ccc(C)s2)c(OC)c1	·	0	-10	1	-35*
COc1cccc(NC(=O)c2ccc(NCCCN3CC(C)CC(C)C3)c([N+](=O)[O-])c2)c1 (centres undefined)	-12	-17	?	1	6
CCc1nc(SCC(=O)N2CCCCCC2)c2c(=O)n(C)c(=O)n(C)c2n1	0	-4	24	3	-34*
COc1nc(-c2ccccc2)ccc1-c1noc(-c2ccccc2F)n1	0	2	28	159*	-24
O=C(O)c1cccc(Sc2cc(Cl)ccc2C(=O)O)c1	2	-10	-6	-2	·
CCOc1ccc(NC(=O)c2cn3c4c(ccc(Cl)c4c2=O)OC(C)C3)cc1 (centres undefined)	1	-9	·	0	-15
CCn1c(N2CCN(C(=S)NCCc3ccccc3)CC2)nc2ccccc21	-9	-3	?	1	-36*
CCN(CC)c1ccc2cc(/C(N)=N/NC(=O)c3cccs3)c(=O)oc2c1	3	·	·	30*	-11
CN(CC1CCOCC1)C(=O)c1ccc2nc(Cc3cccc(Cl)c3)oc2c1	7	7	13	3	1
COC(=O)C[C@H](NC(=O)Cn1cc(C)c(=O)[nH]c1=O)C(=O)OC	·	3	5	·	·
Cc1ccc(-c2cn3cccnc3n2)cc1	0	1	12	0	-11
Cc1cc(Br)c2c(c1)[C@](O)(c1cn(C)c3ccccc13)C(=O)N2C	·	5	4	·	·
O=S(=O)(Nc1ccc(N=Nc2ccc(O)c3ccccc23)cc1)c1ccccc1	4	-33	?	1	7
CN(CC(=O)Nc1cc(S(=O)(=O)N2CCCCCC2)ccc1Cl)Cc1ccc2c(c1)OCO2	-3	-22	-54*	6	3
COc1ccc(CNC(=O)CSCc2cccc(Cl)c2)cc1	-1	-1	-23	0	6
Cc1ccc(C2=NC(c3ccc(F)cc3)=Nc3ccc(C)cc3N2)cc1	-2	-5	·	1	-40*
O=C(CC1C(=O)NCCN1Cc1ccc(F)cc1)NCCCn1cccn1 (centres undefined)	-1	1	3	1	5
COc1cc(/C=C/C(=O)O)ccc1O	·	6	13	·	·
Cc1ccc(CN2C(=O)C(CC(C)C)Nc3ncnc(N4CCCCC4)c32)cc1 (centres undefined)	·	10	17	·	·
O=C(NCc1ccco1)c1c2c(nc3ccccc13)CCC2	-1	4	-59*	0	-15
CC(=O)Nc1ccc(S(=O)(=O)NCc2ccc(C(=O)NCCN3CCCCCC3)cc2)cc1	-1	-17	-53*	0	10
Cc1cc2c(s1)c1cnn(Cc3ccccc3F)c(=O)c1n2Cc1ccccc1F	15	·	·	3	-3
S=C(NCc1ccncc1)Nc1cc(Cl)cc(Cl)c1	-13	-10	11	15	-31*
SMILES	D1 PAM	D3 ag	D3 antag	D1 agonist	D1 antagonist
Cc1cc(NC(=O)CSCC(=O)N(C)Cc2cccc(Cl)c2)no1	-11	-16	-5	3	-18
CC(=O)NC(NC(=S)Nc1ccc(N=Nc2ccccc2)cc1)C(Cl)(Cl)Cl (centres undefined)	-10	-4	?	17	-44*
CCc1cc2c(-c3ccccc3)cc(=O)oc2cc1OC(C)C(=O)NCC1CCC(C(=O)O)CC1 (centres undefined)	2	44*	114	1	-11
COc1ccc(-c2nc(-c3ccc(O)cc3O)cs2)cc1OC	0	39*	47	6	-1
CCOC(=O)C1=C(C)NC(C)=C(C(=O)OCC)C1C(=O)OCC(=O)Nc1ccc(NC(C)=O)cc1	·	1	-17	·	·
Cc1ccc(S(=O)(=O)n2nc(-c3ccccc3)nc2NCc2ccc(Cl)cc2)cc1	0	1	·	5	-57*
COc1ccccc1N(CC(=O)NC(C)(C)C)S(=O)(=O)c1cccs1	0	-21	-24	-1	-5
Fc1cc(NCc2ccccc2)nc(NCc2ccccc2)n1	-4	-4	-2	9	-13
CCOc1cc(/C=C2/NC(=O)N(Cc3ccccc3F)C2=O)ccc1O	-8	-5	-26	-1	-7
Cn1ccc(C(=O)NC(=S)Nc2ccc([N+](=O)[O-])cc2O)n1	8	-6	-10	1	7
S=C(Nc1ccc(Nc2ccccc2)cc1)Nc1ccccn1	-13	-16	-67*	3	-16
Cc1c(O)ccc(/C(Cc2ccc3ccccc3n2)=N\O)c1O	-6	-2	5	21	-31*
CCOC(=O)c1ccc(NC(=O)C(CC)Sc2nc3ncccc3o2)cc1 (centres undefined)	-4	-18	·	0	16
COc1cccc(/C=N\NC(=O)c2cc(OCC(F)(F)F)ccc2OCC(F)(F)F)c1	-6	2	4	33*	-2
Cc1c(C)n(Cc2ccc(F)cc2)c2ccc(C(=O)NCc3ccco3)cc12	-8	-15	·	6	-75*
OCCN1CCOCCOc2ccccc2OCCOCC1	-2	6	13	2	4
COc1cc(C2CC(=O)Oc3c(C(CCN4CCN(c5ccccc5)CC4)c4ccc(N(C)C)cc4)c(OC)cc(OC)c32)cc(OC)c1OC (centres undefined)	-1	-14	-103*	3	-38*
NC1=NN=C(N2N=C(c3ccc(Br)cc3)CC2(O)C(F)(F)F)n2ncnc2C1 (centres undefined)	-8	-8	-8	2	-45*
CC(=O)N1CC2(CC(c3ccccc3C(F)(F)F)=NO2)CN1c1ccc(Cl)cc1 (centres undefined)	·	-4	-10	·	·
CC(C)c1ccc(S(=O)(=O)c2cnc(=S)[nH]c2N)cc1	0	-7	-59*	6	2
O=C(CS(=O)c1ccccc1[N+](=O)[O-])Oc1ccc(Br)cc1 (centres undefined)	-5	5	6	2	-1
O=C(Nc1ccc(Cl)cc1)Nc1ccc(Cl)c(Cl)c1	-9	13	12	12	-34*
CCC(c1nnnn1Cc1cccs1)N1CCN(C(=O)c2ccco2)CC1 (centres undefined)	-2	1	-2	1	4
O=C1C(Cl)=C(N2CCC(C(=O)O)CC2)C(=O)c2ccccc21	-2	-7	-53*	4	8
